This is an account of results in PubChem BioAssay (Tox21).

Where “and” joins values, the source holds several entries; their conditions need not be identical. Equal values may be shown once. Results filed as inconclusive are left out. Calls of active or inactive are those of the source. Calls come from the whole dose curve; as a rule, active = well fitted inhibition curve with a large enough effect in the repeat runs; inconclusive = weak or mixed curves; inactive = no such curve, though single readings can be large or run the other way.
Potency is the fitted concentration of half-maximal effect.

Cytochrome P450 2C9 (Homo sapiens), sequence (P11712 whole entry, looked up): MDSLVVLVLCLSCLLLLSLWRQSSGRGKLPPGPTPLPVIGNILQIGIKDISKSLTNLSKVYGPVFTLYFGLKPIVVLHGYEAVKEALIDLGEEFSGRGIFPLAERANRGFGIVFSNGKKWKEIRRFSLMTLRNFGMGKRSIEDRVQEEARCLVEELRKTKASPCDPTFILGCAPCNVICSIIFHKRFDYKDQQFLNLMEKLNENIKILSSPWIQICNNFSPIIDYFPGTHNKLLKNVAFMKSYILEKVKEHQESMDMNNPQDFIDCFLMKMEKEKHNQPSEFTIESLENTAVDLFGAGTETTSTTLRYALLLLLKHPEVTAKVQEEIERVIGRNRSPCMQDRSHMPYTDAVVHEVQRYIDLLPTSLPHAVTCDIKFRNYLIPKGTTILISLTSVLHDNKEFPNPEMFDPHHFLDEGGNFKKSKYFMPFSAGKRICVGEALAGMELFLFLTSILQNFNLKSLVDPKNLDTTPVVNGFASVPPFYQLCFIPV

In the experiment the target is Cytochrome P450 2C9 (Homo sapiens) (UniProt P11712). The experiment can be described thus: Cytochrome P450 Family 2 Subfamily C Member 9 (CYP2C9) small molecule antagonists: luciferase reporter qHTS assay (AID 1671198). Note: nearly all actives have a fitted effect of over 50% in size. Particulars: P450-Glo CYP2C9 enzyme assay, luciferin luminescence; series mostly up to 115 µM. The source says:
U.S. Tox21 Program National Center for Advancing Translational Sciences [NCATS] U.S. Environmental Protection Agency [EPA] National Institutes of Environmental Health Sciences [NIEHS] National Toxicology Program [NTP] U.S. Food and Drug Administration [FDA] Tox21 Assay Overview: Cytochrome P450 (CYP) enzymes are membrane-bound hemeproteins that play a key role in metabolism of drugs and xenobiotics. Evaluation of the effect of chemicals on CYP isozymes is useful to minimize the adverse drug reactions and toxicities in drug development process. Tox21 chemicals were tested for their effect on CYP enzyme activities by using P450-Glo (TM) screening systems (Promega Corporation, Madison, WI). These systems provide a luminescent method containing proluciferin substrates and are converted to luciferin products by CYP isozymes. The luciferin products formed are detected with a luciferin detection reagent, and the amount of light produced is proportional to CYP activity. P450-Glo (TM) CYP2C9 screening system (Catalog. No. V9790) was used to detect the compounds that interfere in CYP2C9 activity.
Tox21 Assay Protocol Summary: Two ul of enzyme-substrate mix was dispensed into medium binding white/solid 1536-well plates (Greiner Bio-One North America Inc., Monroe, NC) using a BioRaptr Flying Reagent Dispenser (FRD, Beckman Coulter, Brea, CA). […] The assay plates were incubated at room temperature for 10 min. Then 2 ul of NADPH regeneration solution was added to each well of the assay plates using an FRD and incubated at 37C for 1 h. The reaction was stopped by adding 4 ul of detection reagent using an FRD and after 20 min incubation at room temperature the luminescence signal was measured using a ViewLux plate reader (Perkin Elmer, Shelton, CT). Data were expressed as relative luminescence units.
A general note: A reporter such as luciferase makes a cellular process visible.
`CN(C)CCN1C(=O)c2ccccc2N(C)c2ccccc21`: the Potency entry is “inactive”.

Consider `CC(CC1c2ccccc2CCc2ccccc21)CN(C)C` (stereo not given), for which the Potency entry is “inactive”.

With `COc1ccccc1N1CCN(CCCCNC(=O)c2ccc(-c3ccc(C(C)=O)cc3)cc2)CC1`, the Potency result was “inactive”.

For `COc1ccc(OC(=O)N(CC(=O)O)Cc2ccc(OCCc3nc(-c4ccccc4)oc3C)cc2)cc1`, the Potency is 13.8 µM (active).

For `O=C(/C=C/c1ccccc1)OCCc1ccccc1`, the Potency was 25.2 µM (active).

In the case of `Oc1cc2c(cc1O)[C@H]1c3ccc(O)c(O)c3OC[C@@]1(O)C2`, the Potency is 32.1 µM (active).

As to `C[C@@H](O[C@H]1OCCN(Cc2n[nH]c(=O)[nH]2)[C@H]1c1ccc(F)cc1)c1cc(C(F)(F)F)cc(C(F)(F)F)c1`, the Potency is 13.8 µM (active).

Regarding `CCC(C)COC(C)=O` (stereo not given), the Potency result is “inactive”.

On to `O=C1c2ccccc2C(=O)N1CCc1noc(-c2ccc(CN3CCCCCC3)s2)n1`, for which the Potency is 20.6 µM (active).

Turning to `Cc1ccc(C(C)(C)O)cc1`, the Potency entry was “inactive”.

With `CC(C)(C)C(=O)C(=O)O`, the Potency entry was “inactive”.

Consider `Cc1cscn1`, for which the Potency entry is “inactive”.

Regarding `CCC(=O)OC`, the Potency result is “inactive”.

On to `C=C(C)[C@@H]1CCC2=CCC[C@@H](C)[C@]2(C)C1`, for which the Potency was 63.3 µM (active).

For the compound `OC[C@H]1O[C@@H](n2cnc3c(=S)nc[nH]c32)[C@H](O)[C@@H]1O`, the Potency was 13.8 µM (active).

As to `COc1cc(C(=O)NC2CCN(C)CC2)ccc1Nc1ncc2c(n1)N(C1CCCC1)CC(F)(F)C(=O)N2C`, the Potency was 29.1 µM (active).

On to `C[C@H]1C[C@H](O)c2ccsc2S1(=O)=O`, for which the Potency result is “inactive”.

In the case of `CC1CC(C)C(=O)C1=O` (stereo not given), the Potency entry is “inactive”.

Turning to `C=CC(=O)OCC1CC2CC1C1CCC(COC(=O)C=C)C21` (stereo not given), the Potency was 17.8 µM (active).

`CC(CCC(=O)O)C(=O)O` (stereo not given): the Potency entry was “inactive”.

Take `Cc1ccc(Cl)c(Nc2ccccc2C(=O)O)c1Cl`: the Potency was 17.4 µM (active).

As to `CCCCCC#CC(=O)OC`, the Potency was 63.3 µM (active).

Regarding `C=C(C)CCCC(C)CCO` (stereo not given), the Potency was 39.9 µM (active).

As for `O=[N+]([O-])c1cc(C2CCCCC2)c(O)c([N+](=O)[O-])c1`, the Potency is 8.91 µM (active).

With `O=C(O)c1ccc(OCCCOc2ccc(C(=O)O)cc2)cc1`, the Potency entry was “inactive”.

In the case of `CC(C)(O)c1ccc(CNC(=O)c2cccnc2Oc2ccc3nonc3c2)cc1`, the Potency was 25.2 µM (active).

Regarding `O=C(O)C[C@H](NC(=O)OCc1ccccc1)C(=O)O`, the Potency result is “inactive”.

In the case of `CCCCCCCCCCCCCCN(CCO)CCO`, the Potency is 31.7 µM (active).

On to `NCCNCCO`, for which the Potency result is “inactive”.

With `CCC1(CO)COCOC1`, the Potency result was “inactive”.

As to `Clc1ccc(Nc2nnc(Cc3ccncc3)c3ccccc23)cc1`, the Potency was 1.55 µM (active).

`C=C1C[C@@]23CC[C@H]4[C@@](C)(CCC[C@@]4(C)C(=O)O[C@@H]4O[C@H](CO)[C@@H](O)[C@H](O)[C@H]4O)[C@@H]2CC[C@]1(O[C@@H]1O[C@H](CO)[C@@H](O)[C@H](O[C@@H]2O[C@H](CO)[C@@H](O)[C@H](O)[C@H]2O)[C@H]1O[C@@H]1O[C@H](CO)[C@@H](O)[C@H](O)[C@H]1O)C3`: the Potency entry is “inactive”.

For the compound `CC[N+](CC)(CCNC(=O)C(=O)NCC[N+](CC)(CC)Cc1ccccc1Cl)Cc1ccccc1Cl`, the Potency entry was “inactive”.

In the case of `C[C@@H]1CC(=O)NN=C1c1ccc(NN=C(C#N)C#N)cc1`, the Potency was 1.38 µM (active) and 1.23 µM (active).

For the compound `CCCCCCNC(=O)n1cc(F)c(=O)[nH]c1=O`, the Potency was 15.5 µM (active).

On to `CCCCCCCCC(CCCCCC)C(=O)O` (stereo not given), for which the Potency is 25.2 µM (active).

As for `Cc1cc(C)c(N)cc1C`, the Potency is 35.5 µM (active).

Regarding `C=CC(C)(CCC=C(C)C)OC(=O)CC(C)C` (stereo not given), the Potency was 35.6 µM (active).

For the compound `COc1ncnc(NS(=O)(=O)c2ccc(N)cc2)c1OC`, the Potency result was “inactive”.

With `CC(C)(C)CC(=O)OCC(=O)[C@@]1(O)CC[C@H]2[C@@H]3CCC4=CC(=O)C=C[C@]4(C)[C@H]3[C@@H](O)C[C@@]21C`, the Potency is 15.5 µM (active).
